Source: PubChem BioAssay (The Scripps Research Institute Molecular Screening Center)
Only some compounds are listed: those with a hit (about 4.1% of all), similar ones and a draw of the others.
hgDAF12 agonist – activates the H. glycines DAF-12 receptor ligand-binding domain; HEK293 GAL4-hgDAF12 UAS-luciferase reporter, agonist luminescence; normalized to butyrate control; activation, % at 6.8 µM; 370,000 tested, 1.8% active; AID 687014;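 active = activation above a cutoff set at the mean of all screened compounds plus 3 SD, cut at about 10% in these data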;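 also: 0% = DMSO wells and 100% = sodium butyrate wells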
DAX1 inh-1 – inhibits human nuclear receptor DAX1 | P51843 | HEK293 Gal4-DAX1 luciferase reporter, luminescence | inhibition, % at 6.75 µM | 340,000 tested, 0.99% active;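 active = inhibition above the mean over all tested compounds plus 3 SD, cut at about 4.2% in these data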;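 also: 0% = DAX1-transfected cells with DMSO and 100% = empty-vector control cells with DMSO; inhibition shows as a rise in luminescence from relieved DAX1 repression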
ssDAF12 agonist – activates DAF-12 receptor from parasite S. stercoralis | 370,000 tested, 1% active | AID 652126 | activation, % at 6.8 µM | HEK293 ssDAF-12/GRIP1 lit1-tk-luc reporter, luminescence; % of 3 µM dafachronic acid response;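 active = activation above the mean over all tested compounds plus 3 SD, cut at about 0.9% in these data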;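 also: 0% = DMSO-only wells and 100% = 3 µM delta7-dafachronic acid wells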
hcDAF12 agonist – H. contortus DAF-12 activation, primary screen | HEK293 hcDAF-12 lit1-tk-luc reporter, luminescence; 0% DMSO, 100% Δ7-dafachronic acid | activation, % at 6.8 µM | 370,000 tested, 1.4% active | AID 652067;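 active = activation above the mean of all tested compounds plus 3 SD, cut at about 5.5% in these data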;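 also: 100% = response to 3 µM Δ7-dafachronic acid high control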
DAX1 inh-2 – DAX1 (NR0B1) inhibition, primary screen; HEK293T StAR-luciferase reporter, SF-1/DAX-1 repression relief; inhibition, % at 6.8 µM; 370,000 tested, 1.1% active;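 active = inhibition above the mean over all tested compounds plus 3 SD, cut at about 3.6% in these data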;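 also: 0% = DAX-1 cells with DMSO and 100% = cells lacking DAX-1 with DMSO; higher inhibition means more luminescence from relief of DAX-1 repression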
hgDAF12 ag – hgDAF-12 agonism, confirmation assay | shares compounds with hgDAF12 agonist | HEK293 GAL4-hgDAF12 luciferase reporter, agonist mode; percent of butyrate response | activation, % at 6.8 µM | 3,300 tested, 80% active;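 active = mean activation over triplicate wells above the hit cutoff derived from the earlier primary screen, cut at about 11% in these data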;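 also: 0% = DMSO low control and 100% = 2 mM sodium butyrate high control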
LXR ag 2 – counter-screen for DAF-12 agonists: agonists of human LXR-beta; HEK293 Gal4-LXR luciferase reporter, 24 h; 3,300 tested, under 10 active; shares compounds with hgDAF12 agonist; activation, % at 6.8 µM;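 active = mean activation of the triplicate above a set limit carried over from the primary screen, none filed active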
Target sequence (P55055 whole entry, looked up, the tested form may be a part): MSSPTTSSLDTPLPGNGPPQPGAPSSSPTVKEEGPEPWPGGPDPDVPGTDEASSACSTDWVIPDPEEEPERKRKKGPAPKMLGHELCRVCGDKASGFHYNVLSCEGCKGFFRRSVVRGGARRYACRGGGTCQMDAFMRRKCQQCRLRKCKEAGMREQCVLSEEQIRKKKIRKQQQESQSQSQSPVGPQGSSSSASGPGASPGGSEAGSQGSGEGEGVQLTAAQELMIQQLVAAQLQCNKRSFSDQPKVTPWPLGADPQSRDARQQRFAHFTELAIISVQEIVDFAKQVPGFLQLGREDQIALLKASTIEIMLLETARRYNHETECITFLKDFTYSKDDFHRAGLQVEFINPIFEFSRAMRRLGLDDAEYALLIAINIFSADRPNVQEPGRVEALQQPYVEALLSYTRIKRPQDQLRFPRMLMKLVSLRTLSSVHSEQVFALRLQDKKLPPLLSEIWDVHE
An asterisk follows results filed as active; x = no result given.

SMILES	hgDAF12 agonist	DAX1 inh-1	ssDAF12 agonist	hcDAF12 agonist	DAX1 inh-2	hgDAF12 ag	LXR ag 2
COc1ccc(/C=N/N(C(C)=O)c2nc(-c3ccc(C)cc3)cs2)cc1	0	2	-1	-1	0	x	x
CCOC(=O)N1CCC(NC(=O)c2ccc(Cl)cc2)CC1	0	1	-1	2	0	x	x
O=C(/C=C/c1ccccc1Cl)Nc1cccnc1	19*	2	1	5	3	21*	1
C=CCNCCCCOc1ccc(OCc2ccccc2)cc1	15*	1	-1	3	3	17*	1
Cc1ccc2nc(-c3ccc(SCC(=O)Nc4ccc5c(c4)OCCO5)nc3)[nH]c2c1	20*	2	0	5	3	21*	1
C=CCN1C(=O)c2n[nH]c(C(C)C)c2C1c1ccccc1 (stereo unspecified)	-1	x	-1	-1	1	x	x
CCOC(=O)C1=NOC(C(=O)NC2CCCC2)(C(=O)c2ccc(OC)cc2)C1 (stereo unspecified)	-3	x	0	2	0	x	x
O=c1c2ccccc2nc(-c2ccco2)n1Cc1ccccc1	14*	2	-1	3	1	12*	0
COC(=O)c1ccc(COn2nnc3ccccc32)cc1	17*	0	0	4	3	14*	1
COc1c(Cl)cccc1-c1cn2ccc(C)cc2n1	14*	4	1.3*	6.4*	3	15*	1
Cc1ccc(C2C(C(=O)O)c3ccccc3C(=O)N2C)c(C)c1 (stereo unspecified)	-2	0	-1	0	1	x	x
Cc1ccc2nc(N3C(=O)CNC3=S)sc2c1	6	x	0	4	2	x	x
CCCn1nc(NC(=O)COC)c2cc3cccc(C)c3nc21	14*	0	-1	-1	0	1	0
Cc1nnc(NC(=O)c2ccc(N3CCCC3=O)cc2)s1	9	1	0	2	3	x	x
CCCCS(=O)(=O)N1CCCc2nc(-c3ccccc3)ccc21	2	x	-1	-1	0	x	x
COc1ccc(C(=O)NC(C)C2CC3CCC2C3)cc1 (stereo unspecified)	3	0	-1	-1	0	x	x
COC(=O)C1=C(C)N(C)C(=NCc2ccccc2C(F)(F)F)NC1c1ccc(Cl)cc1 (stereo unspecified)	1	x	-1	-1	-2	x	x
CCN(CC)c1ccc(/C=N/NC(=O)c2ccoc2C)cc1	17*	1	0	5	2	19*	1
O=C(Nc1ccon1)c1ccc(Br)s1	2	0	-1	0	-1	x	x
O=C1CCC[C@H]2C[C@H](NCc3cccnc3)CC[C@]23CCCN13	0	x	-1	1	x	x	x
Cc1ccc(C2=N/C(=C\N(C)C)C(=O)O2)cc1	15*	1	-1	0	0	10	0
COC(CNC(=O)[C@H](Cc1ccccc1)NC1(C(=O)NC2CCCCC2)CCCC1)OC	-1	x	-1	-1	x	x	x
O=C(CN1CCN(C(=O)c2cc(C3CC3)nn2-c2ccccc2)CC1)Nc1ccc(F)cc1	15*	0	-1	-1	-1	-3	0
CC(C)(C)NC(=O)c1ccncc1	-2	-1	-1	-2	0	x	x
Cc1ccc(-c2nc3ccccn3c2C=O)cc1	14*	2	1	5.8*	2	12*	0
SMILES	hgDAF12 agonist	DAX1 inh-1	ssDAF12 agonist	hcDAF12 agonist	DAX1 inh-2	hgDAF12 ag	LXR ag 2
CC[C@@H]1/C(=C/c2ccccc2)N2C(=O)C[C@@H](c3ccccc3)N=C2N1Cc1ccc(OC)cc1OC	0	x	-2	-2	x	x	x
CN(C)c1ccc(C(=O)NCCc2ccccc2-c2ccccc2CCC(=O)NCc2ccccc2)cc1	2	x	-2	-2	0	x	x
CC(=O)CC[C@H]1CC[C@]2(CCCN(C(=O)c3ccc4ccccc4n3)C2)O1	1	x	-1	0	0	x	x
C/C(=N/NC(=O)c1ccc(C)s1)c1ccncc1	4	2	-1	5	1	x	x
CCC1CCc2sc(C(=O)NNC(=S)NCC3CCCO3)cc2C1 (stereo unspecified)	3	1	-1	-1	0	x	x
CC(C)c1ccc(NC(=O)Nc2nc(C(C)N)cs2)cc1 (stereo unspecified)	-3	x	-1	1	-1	x	x
Cc1ccc(/C=N/NC(=O)c2ccoc2C)s1	15*	1	0	2	3	10	1
COc1ccc2c(c1OC)C(=O)N(c1cccc(C)c1)C2	13*	1	1.3*	6	3.6*	16*	1
Cc1ccc(/C=C/C(=O)Nc2ccccc2C(N)=O)cc1	18*	-1	0	4	4.4*	15*	1
c1ccc(COc2ccc(OCCCCN3CCCC3)cc2)cc1	14*	1	-1	4	2	14*	1
CCOC(=O)/C(C#N)=C/c1cc2ccccc2nc1N1CCOCC1	-2	0	-1	0	0	x	x
O=C(Nc1nsc(-c2ccccc2)n1)c1ccc(F)cc1	16*	3	-1	3	3	10	0
C/C(=N\Nc1nncc2ccccc12)c1cccc(OC(F)F)c1	18*	-2	1	6.1*	2	20*	1
C/C(CC(=O)NC1CCCCC1)=N\NC(=O)c1ccccn1	20*	3	0	4	3	4	0
N#Cc1c(N)nc(N)nc1Nc1ccc(Br)cc1	17*	3	0	4	2	18*	1
COc1cc(/C=C/C(=O)NC(=O)c2ccccc2O)ccc1OC(C)=O	15*	3	0	5	2	6	0
O=C(c1ccccc1)c1ccc(N2CCOCC2)c(F)c1	16*	1	-2	1	2	14*	1
Fc1ccc2nc(Nc3ccccc3)sc2c1	19*	2	-1	4	3	14*	1
Cc1ccc(-c2cc(C(=O)NCC3CCCO3)no2)cc1 (stereo unspecified)	14*	1	-1	1	3	13*	0
COc1ccc(C(=O)c2[nH]c(N)c(C(=O)c3c[nH]c4ccccc34)c2-c2ccc(F)c(OC)c2)cc1	-1	x	0	2	0	x	x
O=C(O)c1cccc2c(-c3ccccc3)c(-c3ccccc3)[nH]c12	-3	-1	-1	0	0	x	x
COc1ccc2c(c1)CC/C2=N\OC(=O)c1cccc(C)c1	14*	2	0	2	2	17*	1
